Composite z-score data for 36 molecules are collected here from PubChem BioAssay.

SMILES strings stand for the structures.

This assay is described as follows: small-molecule binders of probe aLefty1, primary screen, biochemical, small-molecule microarray, 635/667 nm fluorescence (AID 1153).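 Further: score merges spot fluorescence with signal-to-noise ratio from the scanned slide images.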 The settings on record: higher = more signal.
In the case of `COc1ccc([Si](C)(C)[C@@H]2[C@@H](CCO)O[C@]3(C(=O)N(Cc4cccc(N5CCOC5=O)c4)c4ccccc43)[C@H]2C)cc1`, the composite z-score was 0.0357.

On to `CCOC(=O)C1=CC[C@H]2C(=O)N(c3ccccc3)C(=O)[C@@H]12`, for which the composite z-score came out at 0.0027.

On to `CCOC(=O)C[C@H]1[C@H](OC(=O)c2ccc(C(=O)c3ccccc3)cc2)[C@@H](NC(=O)Cc2ccc(OC)cc2)c2cc(OCCCO)ccc2N1C(=O)c1ccc2ccccc2n1`, for which the composite z-score was 0.131.

For the molecule `COC(=O)[C@@]1(Cc2ccc(F)cc2)[C@H]2c3cc(C(=O)N(C)C)n(Cc4cc(C)n(C)n4)c3C[C@H]2CN1C(=O)c1ccccc1`, the composite z-score was 0.0576.

Turning to `CCCC[C@@H]1C[C@H]1[C@@H](NC(=O)c1cccnc1)c1ccc(Cl)cc1`, the composite z-score was -0.321.

For `[N-]=[N+]=Nc1ccccc1C[C@@]1(C(=O)N2CCCCC2)N=C(c2ccc(OCCCO)cc2)O[C@@H]1c1ccccc1N=[N+]=[N-]`, the composite z-score was determined as 0.926.

As for `C=CCC(OC(C)=O)[C@@H]1[C@@H](N(Cc2ccc(-c3cccc(C(F)(F)F)c3)o2)C(=O)c2cccc3ccccc23)c2cc(OCCCO)ccc2N1C(=O)Cc1ccc2ccccc2c1` (stereo partly specified), the composite z-score was -0.147.

Take `CCCCN1CC=CC23O[C@@H]4C=CCOC(=O)[C@@H]4[C@H]2C(=O)N(CCCCCCO)[C@@H]3C1=O` (stereo partly specified): the composite z-score is -0.195.

In turn, `O=C1C2C=CC(C(O)C=Cc3ccc([N+](=O)[O-])cc3)N(n3cnnc3)C2C(=O)N1Cc1ccccc1` (stereo unspecified) returned a composite z-score of 0.406.

For the molecule `O=C1[C@H]2C=C(Br)[C@H](C[C@@H]2OCCCCCCO)[C@@]12CO2`, the composite z-score was -0.101.

In the case of `CCCCCCCCCCC(O)C1C=CC2C(=O)NC(=O)C2N1Nc1ccc(Cl)cc1Cl` (stereo unspecified), the composite z-score worked out at 0.335.

Take `C=CC1c2cc(O)c(OC)cc2CCN1Cc1cccc(OC(F)(F)F)c1` (stereo unspecified): the composite z-score was 0.123.

The molecule `CC(C)[Si](C#C[Si](C(C)C)(C(C)C)C(C)C)(O[C@H](C)c1cn(Cc2ccccc2)nn1)C(C)C` returned a composite z-score of 0.0509.

`O=C1O[C@H](c2ccccc2)[C@H](c2ccccc2)N2[C@H]1[C@@H](C(=O)NC[C@H](O)c1ccccc1)[C@]1(C(=O)Nc3ccc(C#CC4=CCCCC4)cc31)[C@H]2c1ccccc1OCCO` showed a composite z-score of 0.199.

Consider `COc1ccc(-c2cc3c(c(Cc4ccccc4)n2)[Si](C(C)C)(C(C)C)OC3)cn1`, for which the composite z-score was -0.0099.

In the case of `C=CCC(OC(C)=O)[C@@H]1[C@@H](N(Cc2ccc(-c3cccc(C(F)(F)F)c3)o2)C(=O)Cc2ccc(OC)cc2)c2cc(OCCCO)ccc2N1C(=O)c1ccc2ccccc2c1` (stereo partly specified), the composite z-score was 0.0191.

Turning to `CCC(CC)C(O)C1C=CC2C(=O)N(c3ccccc3)C(=O)C2N1Nc1ccccc1` (stereo unspecified), the composite z-score came to 0.947.

In turn, `CN1C(=O)C2C=CC(C(O)c3c(F)cccc3Cl)N(NC(=O)OC(C)(C)C)C2C1=O` (stereo unspecified) displayed a composite z-score of 0.343.

In turn, `C=C[C@H](C)[C@@H](OC(=O)Nc1ccc(SC)cc1)c1ccc(O)c2ccccc12` returned a composite z-score of 0.0942.

On to `COc1ccccc1CN1C(=O)c2ccccc2[C@@H](C(=O)NCc2ccccc2)[C@@H]1c1ccc(CO)cc1`, for which the composite z-score worked out at 0.148.

`O=C1OCC=C[C@H]2OC34C=CCN(Cn5nnc6ccccc65)C(=O)[C@H]3N(CCCCCO)C(=O)[C@@H]4[C@@H]12` (stereo partly specified): the composite z-score is -0.418.

As for `Cc1ccc(S[C@]2(C(=O)NCC(C)C)CC(=O)N(Cc3cc(C(F)(F)F)cc(C(F)(F)F)c3)[C@@H]2c2ccc(CO)cc2)cc1`, the composite z-score was 0.2.

On to `CS(=O)(=O)CCOC(=O)C1=CC(CCCO)=CC(C2CC2)N(Cc2cc3c(cc2Br)OCO3)C=C1C(=O)OCCS(C)(=O)=O` (stereo unspecified), for which the composite z-score was found to be 0.131.

Regarding `C=CCOC(=O)[C@H]1[C@@H]2C(=O)O[C@@H](c3ccccc3)[C@@H](c3ccccc3)N2[C@@H](c2ccc(OCCOC(=O)[C@H]3C[C@H]4C(=O)N[C@@H](CCCCN(C)C)C(=O)N4[C@H]3c3cccc(OCCO)c3)cc2)[C@]12C(=O)Nc1ccc(I)cc12`, the composite z-score was -0.156.

Consider `COc1ccc([Si](C)(C)[C@H]2[C@H](CC(=O)N3CCC[C@H]3CO)O[C@@]3(C(=O)N(Cc4cccc(N5CCOC5=O)c4)c4ccccc43)[C@@H]2C)cc1`, for which the composite z-score was -0.017.

Consider `O=C1OCCC=C[C@H]2OC34C=CCN(c5ccc(Cl)cc5)C(=O)[C@H]3N(CCCO)C(=O)[C@@H]4C12` (stereo partly specified), for which the composite z-score was -0.221.

On to `COc1ccc(C(O)C2C=CC3C(=O)N(C)C(=O)C3N2N(c2ccccc2)c2ccccc2)c2ccccc12` (stereo unspecified), for which the composite z-score turned out to be 0.407.

For `COCC(=C=CC[C@H](O)c1cccc(OCCO)c1)CCO`, the composite z-score is -0.0508.

In turn, `CC[C@@H]1C=C(C(=O)O)[C@H](c2ccc(C)cc2)N1S(=O)(=O)c1ccc(C)cc1` yielded a composite z-score of 0.0582.

As for `O=C1NC(=O)C2C1C=CC(C(O)C1CC=CCC1)N2Nc1ccccn1` (stereo unspecified), the composite z-score is -0.0172.

For `COc1ccc(C(=O)Nc2cccc(CN3C(=O)[C@]4(O[C@H](CCn5cc(CCO)nn5)[C@@H]([Si](C)(C)c5ccc(OC)cc5)[C@@H]4C)c4ccccc43)c2)cc1`, the composite z-score is -0.0061.

As for `CS(=O)(=O)CCOC(=O)C1=CC(CCCO)=CC(c2ccc(CN3CCCC3)cc2)N(Cc2cccc(OC(F)(F)F)c2)C=C1C(=O)OCCS(C)(=O)=O` (stereo unspecified), the composite z-score stood at 0.879.

With `COC(=O)c1c2oc(c1C(=O)OC)C(=O)N[C@@H](C(C)C)Cn1cc(nn1)C1(CCCCC1)NC(=O)N[C@H](CO)CC2`, the composite z-score was -0.146.

The molecule `O=C1O[C@@H](c2ccccc2)[C@@H](c2ccccc2)N2[C@@H](c3ccc(OCCO)cc3)[C@]3(C(=O)Nc4ccc(C#CCCO)cc43)[C@@H](C(=O)NC[C@H](O)c3ccccc3)[C@H]12` returned a composite z-score of 0.708.

Consider `CC(c1ccccc1)C(O)C1C=CC2C(=O)N(c3ccccc3)C(=O)C2N1Nc1ccccc1` (stereo unspecified), for which the composite z-score turned out to be 1.05.

As for `CC1CC/C=C\[C@H]2OC34C=CCN(Cc5ccccc5)C(=O)[C@H]3N(C(C)CO)C(=O)[C@@H]4C2C(=O)O1` (stereo partly specified), the composite z-score was -0.0984.
